# VACV mCherry inh: qHTS for Stage-Specific Inhibitors of Vaccinia Orthopoxvirus: mCherry Reporter Primary qHTS. Vaccinia virus mCherry reporter infection, fluorescence. Potency, µM (series often up to 36.5 µM), most hits filed as inhibitors. 0.63% of 310,000 active; calls by dose curve; tested in A549 cells; note: nearly all actives have a fitted effect of over 35% in size
# HCV inhibitor: qHTS Assay for Inhibitors of Hepatitis C Virus (HCV) | Huh7.5.1 HCVcc-Cre infection, luciferase reporter, 44 h | Potency, µM (titrated, usually from 41.8 µM), hits mostly inhibitors | 3.4% of 340,000 active | AID 651820, 2012; active = well fitted inhibition curve with a large enough effect; inconclusive = small, poorly fitted or top-dose-only effect, or another doubt; inactive = no such curve, though single readings can be large or run the other way
#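 1,000 cells/well; 4 h culture; + compound; + HCVcc-Cre (~0.5 moi); 44 h; luciferase substrate, RT 15 min; read 15 sec.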
# Marburg entry inh: qHTS for inhibitors of binding or entry into cells for Marburg Virus. 1.8% of 300,000 active. Marburg virus pseudotyped entry inhibition, cell reporter. Potency, µM (top dose mostly 37.8 µM), hits mostly inhibitors; calls by dose curve; tested in HEK293 cells
# VACV Venus inh: qHTS for Stage-Specific Inhibitors of Vaccinia Orthopoxvirus: Venus Reporter Primary qHTS; Vaccinia virus Venus reporter expression, fluorescence; Potency, µM (titrated, usually from 36.5 µM), hits mostly inhibitors; 0.46% of 330,000 active; AID 720580, 2013; calls by dose curve; tested in A549 cells; note: nearly all actives have a fitted effect of over 30% in size
# Lassa entry inh: qHTS for Inhibitors of binding or entry into cells for Lassa Virus; Lassa virus pseudotype entry inhibition, cell reporter; Potency, µM (doses to about 37.9 µM), most hits filed as inhibitors; 1.2% of 300,000 active; calls by dose curve; tested in HEK293 cells; note: nearly all actives have a fitted effect of over 50% in size
# A number is an active result; i = inactive; ? = inconclusive; nt = not tested or not shown; [ ] = dose if it differs, or a comment. Shown are actives, neighbours in structure and some others; about 4.6% of the full set was active somewhere.
SMILES,VACV mCherry inh,HCV inhibitor,Marburg entry inh,VACV Venus inh,Lassa entry inh
COc1ccc(N2CCN(C(=O)CCNS(=O)(=O)c3cccs3)CC2)cc1,?,i,i,13µM,i
CCOc1cc2[nH]c(=O)n(CCC(=O)N3CCN(c4cccc(Cl)c4)CC3)c(=O)c2cc1OCC,i,nt,nt,i,i
COCc1c(C(=O)N2CCCCCC2)cnn1-c1nccc(-c2cccs2)n1,i,nt,nt,i,nt
COc1ccc2sc(N(CCCN(C)C)C(=O)c3ccc(S(=O)(=O)N4CCc5ccccc5C4)cc3)nc2c1,?,?,?,11µM,3.5µM
CCOC(=O)Cn1c(=O)n(C2CCCCC2)c2nc(-c3c(F)cccc3Cl)nc(C(N)=O)c21,i,nt,nt,i,i
CCOc1cc(C)c(S(=O)(=O)Nc2ccc3cn[nH]c3c2)cc1C,i,10µM,?,?,i
Cc1ccccc1NC(=O)c1cccc(C(=O)Nc2ccccc2C)n1,i,i,i,i,i
CC1(C)CC(=O)C2=C(C1)NC1=C(C(=O)c3ccccc31)C2c1ccc(Cl)cc1 (stereo not drawn),?,11µM,?,?,?
COc1ccc(N2CCN(C(=O)CN(CCc3ccccc3)S(C)(=O)=O)CC2)cc1,1.8µM,i,?,?,?
[N-]=[N+]=Nc1nc2c(N)ncnc2n1C1OC(CO)C(O)C1O (stereo not drawn),8.9µM,nt,nt,13µM,nt
Cc1ccn2c(C(=O)c3ccc(Cl)cc3)cnc2c1,i,?,?,i,17.8µM
CC1(C)Cc2c(c(N3CCCC3)nc3sc4c(N5CCN(CCO)CC5)ncnc4c23)CO1,i,2.24µM,?,?,?
CCOc1ccc(OCC)c(S(=O)(=O)NCCOC23CC4CC(CC(C4)C2)C3)c1,i,10µM,?,?,?
O=C(Nc1ccccn1)c1ccc2ccccc2n1,i,i,i,i,?
COC(=O)c1scc(-c2ccc(C)cc2)c1S(=O)(=O)Nc1cc(C)c(Cl)cc1OC,i,nt,nt,i,i
COc1ccc(C(=O)c2coc(-c3ccccc3C(=O)O)c2C(=O)O)cc1,i,i,i,i,i
O=C(Nc1cccc(S(=O)(=O)N2CCOCC2)c1)c1ccc2c(=O)n3c(nc2c1)CCCCC3,?,7.1µM,?,?,?
O=C(CN1CCC(C(O)(c2ccccc2)c2ccccc2)CC1)Nc1ccccc1,i,?,23.1µM,i,?
Nc1c(Cl)ncnc1NCCc1ccc(O)cc1,?,6.31µM,nt,i,nt
O=C(NNc1ccccc1)c1ccc(Cl)c(Cl)c1,i,?,7.1µM,i,?
Cn1c(SCC2CCCO2)nnc1C1CCN(Cc2ccccc2O)CC1 (stereo not drawn),i,nt,nt,i,nt
COC(=O)C1=C(C)N(CC2CC2)C(=NCCc2cccnc2)NC1c1ccccc1 (stereo not drawn),nt,nt,i,nt,i
CCN(CC)c1cc2c(cc1F)c(=O)c(S(=O)(=O)c1ccc(OC)cc1)cn2Cc1ccccc1,i,nt,nt,i,?
O=C1N(c2ccccc2)C[C@@H]2C[C@@H](c3cc4ccccc4o3)N3CCC[C@@]123,0.89µM,?,?,?,?
Cc1nc(C(F)(F)F)c(C(=O)N/N=C(\N)c2ccccn2)s1,2.5µM,13µM,?,?,?
SMILES,VACV mCherry inh,HCV inhibitor,Marburg entry inh,VACV Venus inh,Lassa entry inh
OCCN1CCN(c2ncnc3c2sc2nc(N4CCOCC4)c4c(c23)CCC4)CC1,?,11.2µM,?,?,i
CCN(c1ccccc1)c1nnc(NC(=O)Nc2ccccc2F)s1,i,nt,i,i,i
CN(C)CCCN(C(=O)c1ccc(S(=O)(=O)N2CCc3ccccc3C2)cc1)c1nc2ccc(F)cc2s1,13µM,?,?,16µM,?
CC(C)c1c(C(=O)NCC(C)(C)N2CCOCC2)cnn1-c1nccc(-c2cccs2)n1,i,nt,nt,i,nt
CCCN1CCN(c2ncnc3sc(C(=O)Nc4ccc(N(CC)CC)cc4C)c(C)c23)CC1,i,nt,nt,i,?
COc1cc(=O)n2c(c1C(=O)NC(C)c1ccco1)CCN(Cc1ccnc3ccccc13)CC2 (stereo not drawn),i,nt,nt,i,nt
CCN(CC)c1ccc2c(c1)CCCN2,nt,11.2µM,nt,nt,nt
Cc1c(C(=O)NC2CCCC2)sc2ncnc(NCCN(C)C)c12,i,nt,nt,i,nt
Cc1cc(O)c2c3c(c(=O)oc2c1)CCC(C)C3 (stereo not drawn),nt,8.91µM,nt,nt,nt
CC1(C)O[C@H]2[C@@H](O1)[C@@H](C(=O)Nc1ccc(F)c(F)c1)O[C@@H]1OC(C)(C)O[C@@H]12,i,nt,i,i,?
COc1ccc(N)cc1-n1c(C)ccc1C,?,0.708µM,?,i,i
O=C(Nc1ccc(Br)cc1)c1ccc(F)c(S(=O)(=O)NCc2cccs2)c1,?,5µM,?,?,4µM
C=CCNC(=O)c1ccc2nc(Cc3ccc(OC)cc3)oc2c1,i,i,?,i,5.62µM
O=C(Nc1ccc(N2CCC(N3CCCCC3)CC2)c(C(=O)O)c1)c1ccccc1,i,nt,nt,i,i
CC(C)Cc1nc(N2CCCCC2)c(C#N)c2c1CCC2,i,i,i,i,i
CCOc1ccccc1Nc1nc(-c2cccc(Cl)c2)c2c(n1)-c1ccccc1OC2,i,nt,?,i,?
CC(=O)N1CCCc2cc(S(=O)(=O)N3CCN(c4ccc(F)cc4)CC3)ccc21,i,nt,nt,i,i
CCNc1nc(NCC)nc(N/N=C/c2ccc(Br)cc2)n1,i,11µM,?,i,nt
Cc1ccc(C(=O)NS(=O)(=O)c2ccccc2)cc1,i,3.16µM,i,i,i
O=c1[nH]c(CN2CCN(c3ccc(O)cc3)CC2)nc2scc(-c3ccc(Cl)cc3)c12,nt,6.3µM,nt,nt,nt
O=C(c1ccccc1)N1CCN(CC(O)COc2cccc3ccccc23)CC1 (stereo not drawn),nt,i,nt,nt,nt
O=C(c1ccccc1Br)N(Cc1ccccc1F)C1CCS(=O)(=O)C1 (stereo not drawn),i,nt,i,i,i
COc1ccc(C)cc1Nc1n[n+](-c2ccccc2)c(-c2ccc(N(C)C)cc2)s1,i,i,nt,?,nt
O=C(Nc1cc2c3c(c1)C1CCCC1CN3CC1CCCC21)c1ccccc1 (stereo not drawn),nt,15.8µM,i,nt,i
OCCNc1ncnc2c1ncn2[C@H]1CN(Cc2ccc(-c3ccccc3)cc2)C[C@@H](CO)O1,i,nt,nt,i,nt
O=C(Cc1ccc(Cl)c(Cl)c1)N1CCCCC1CN1CCCC1 (stereo not drawn),i,nt,8.91µM,i,?
COc1ccc(S(=O)(=O)N2CCCCCC2)cc1NC(=O)CN1C(=O)NC(C)(c2ccc(C)cc2)C1=O (stereo not drawn),i,?,?,i,i
Cc1ccc2[nH]c(=O)c(CN(Cc3ccc4c(c3)OCO4)Cc3nnnn3C3CCCC3)cc2c1,i,?,?,i,3.5µM
O=C(Nc1nccs1)c1ccc(S(=O)(=O)NCc2cccs2)cc1,i,10µM,i,i,i
